Experimental data as given in PubChem BioAssay (NCI).
The panel holds about 83,000 compounds, 20% with a hit somewhere; the sample as a whole holds those more often.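 Note: values are percent growth. 100 is the growth of untreated cells, values between 100 and 0 indicate rising inhibition; between -100 and 0 indicates cell death.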 A number with no mark means an inactive call. Calls of active or inactive are those of the source. How the source made its calls: active means growth percent below 10; inactive means the rest.

Key:
Assay in all cases: NCI-60 one-dose screen, 48 h (100 = growth as untreated, 0 = no growth, -100 = all killed)
Settings in all cases: 10 µM unless noted
DU-145 prostate = tested on: DU-145 prostate
K-562 leukemia = tested on: K-562 leukemia
MALME-3M melanoma = tested on: MALME-3M melanoma
MDA-MB-231 breast = tested on: MDA-MB-231 breast
SF-268 CNS = tested on: SF-268 CNS
SF-295 CNS = tested on: SF-295 CNS
SF-539 CNS = tested on: SF-539 CNS
UACC-257 melanoma = tested on: UACC-257 melanoma
M14 melanoma = tested on: M14 melanoma
HCT-15 colon = tested on: HCT-15 colon
HT29 colon = tested on: HT29 colon
SNB-75 CNS = tested on: SNB-75 CNS
SNB-19 CNS = tested on: SNB-19 CNS
U251 CNS = tested on: U251 CNS
SK-MEL-5 melanoma = tested on: SK-MEL-5 melanoma
UACC-62 melanoma = tested on: UACC-62 melanoma
LOX IMVI melanoma = tested on: LOX IMVI melanoma
SK-MEL-28 melanoma = tested on: SK-MEL-28 melanoma
PC-3 prostate = tested on: PC-3 prostate

Row | Compound | growth (DU-145 prostate) | growth (K-562 leukemia) | growth (MALME-3M melanoma) | growth (MDA-MB-231 breast) | growth (SF-268 CNS) | growth (SF-295 CNS) | growth (SF-539 CNS) | growth (UACC-257 melanoma) | growth (M14 melanoma) | growth (HCT-15 colon) | growth (HT29 colon) | growth (SNB-75 CNS) | growth (SNB-19 CNS) | growth (U251 CNS) | growth (SK-MEL-5 melanoma) [%] | growth (UACC-62 melanoma) | growth (LOX IMVI melanoma) | growth (SK-MEL-28 melanoma) | growth (PC-3 prostate)
1 | C/C(=C(/c1ccccc1)c1ccc(OCC(O)CN2CCOCC2)cc1)c1ccccc1 (stereo not given) | 98.1% | 19.7% | 75.3% | 104% | 104% | 108% | 74.2% | 93.4% | -45.1% (active) | 53.8% | 13.1% | 91.4% | 102% | 81.1% | 87.1 | 97% | 87.9% | 90% | –
2 | O=C1Nc2ccccc2/C1=C\c1cccc(/C=C2/C(=O)Nc3ccccc32)n1 | -90.2% (active) | -24.1% (active) | -40.3% (active) | -52.3% (active) | -67.1% (active) | -81% (active) | -73.4% (active) | -65.8% (active) | -69.2% (active) | -81.3% (active) | 2.35% (active) | -71.5% (active) | -82.7% (active) | -98.1% (active) | – | -67.3% (active) | -88.2% (active) | -88.8% (active) | -28% (active)
3 | c1ccc(CCSc2ncnc3nc[nH]c23)cc1 | 108% | 72.4% | 106% | 85.2% | 103% | 75.6% | 84.8% | 46.2% | 97.5% | 98.2% | 90.6% | 98.7% | 84.8% | 91.1% | – | 76.9% | 80.5% | 103% | 82.8%
4 | O=C1NC(=S)NC(=O)C1=Cc1cccc(C=C2C(=O)NC(=S)NC2=O)c1 | 110% | 102% | 109% | 108% | 103% | 108% | 99.9% | 102% | -58.6% (active) | 105% | 104% | 98.9% | 98.9% | 114% | 100 | – | 102% | 110% | 104%
5 | CC1(C)CN(c2cnc(C(=O)Nc3cc(F)cc4cccnc34)cn2)CCN1 | 101% | 36.3% | 47.5% | 58% | 74.6% | 97.8% | 83.7% | 93.5% | 70.8% | 59.3% | 47.1% | 72.9% | 93.1% | 89.5% | – | 106% | 69.7% | 80.2% | 44.8%
6 | NC(=O)c1cccc(-c2cc(C(N)=O)ccc2Cl)c1 | 27.1% | 8.24% (active) | 46.4% | 47.4% | 45.3% | 25% | -21% (active) | 47.8% | 16.1% | 33.8% | 8.86% (active) | -19.6% (active) | 41.6% | 19.1% | – | 35.7% | 42.1% | 58.8% | 29.6%
7 | Cc1c([N+](=O)[O-])cc(C(C)(C)C)cc1[N+](=O)[O-] | 107% | 112% | 118% | 107% | 93.3% | 97.6% | 104% | 85.4% | 107% | 105% | 87.2% | 89.4% | 102% | 95.4% | – | 103% | 97.2% | – | 95.3%
8 | COc1cc(-c2cc(=O)oc3cc(O)ccc23)c(OC)c2c1OCO2 | 101% | 90.3% | 88.7% | 93.7% | 92.4% | 92% | 92.1% | 101% | 96.5% | 92.4% | 102% | 84.9% | 97.4% | 94.6% | 90.6 | – | 93.8% | 97% | 80.6%
9 | CN1C(=O)N(C)[C@H]2NC(NN)=N[C@H]21 | 114% | 98.9% | 94.3% | 102% | 94% | 101% | 102% | 97.1% | 100% | 103% | 105% | 80.9% | 106% | 98.7% | 101 | – | 97.8% | 101% | 96.3%
10 | Nc1nc(N)nc(NCc2ccccc2)n1 | 112% | 89.3% | 108% | 108% | 100% | 100% | 100% | 110% | 107% | 97.6% | 101% | 96.5% | 107% | 105% | 103 | – | 101% | 106% | 105%
11 | CS(=O)(=O)Nc1cc(-c2ccc3ncnc(Nc4ccc5[nH]ncc5c4)c3c2)cnc1Cl | 82.4% | 90.1% | 60.9% | 79.5% | 53.8% | 88% | 67.7% | 35.4% | 80.8% | 79.4% | 80.9% | 15.5% | 68.7% | 64.9% | 81 | 58.9% | 66.2% | 50.8% | –
12 | CSc1nnc2c(=O)n(C)c(=O)n(C)c2n1 | 100% | 86.1% | 114% | 105% | 108% | 130% | 109% | 123% | 102% | 100% | 111% | 100% | 97.5% | 97.2% | – | 95.8% | 83.5% | 95.5% | 83.2%
13 | O=C(N/N=C/c1ccncc1)c1ccccc1Nc1cccc(C(F)(F)F)c1 | 69.2% | 77.7% | 92.8% | 79.8% | 69.5% | 94.5% | 112% | 62.9% | 87.4% | 74.2% | 99.3% | 75.8% | 72.2% | 86.9% | – | 81% | 70.5% | 94.9% | 75.8%
14 | COc1ccc(NC(=O)c2sc3nc(C)c(C(=O)c4ccc(OC)cc4)cc3c2N)cc1 | 65.4% | 23.3% | 37.9% | 60.2% | 61.8% | 44.3% | 51% | 55.8% | 32.8% | 35.8% | 7.92% (active) | 21.2% | 65.2% | 39.7% | 35.1 | – | 54.2% | 64.9% | 56.4%
15 | O=C1/C(=C/c2ccc(O)cc2)COc2ccc(-c3ccccc3)cc21 | 59.7% | 39.3% | 116% | 94.6% | 69.1% | 89.8% | 90.7% | 92.7% | 86.6% | 48.1% | 27.1% | 90.4% | 109% | 63.6% | 81.7 | – | 53.9% | 117% | 60%
16 | Cc1nc2sc(C(=O)Nc3ccccc3)c(N)c2cc1C(=O)c1ccc(C(F)(F)F)cc1 | 106% | 101% | 101% | 101% | 101% | 94.2% | 93.5% | 101% | 93.4% | 103% | 103% | 17.4% | 96.3% | 102% | 98.1 | 95.3% | 96.9% | 99.7% | –
17 | Cc1ccc2nc3c(cc2c1)CSc1nnc(-c2ccc[nH]c2=S)n1N3 | 113% | 93% | 97.7% | 93.4% | 89.5% | 108% | 97.3% | 103% | 93% | 105% | 108% | 91.4% | 90.7% | 112% | – | 87% | 96.6% | 103% | 95.6%
